Consider nine compounds from PubChem BioAssay (NCI).

Among the test systems are SR leukemia; RPMI-8226 leukemia; OVCAR-8 ovarian; OVCAR-5 ovarian; OVCAR-4 ovarian; SK-OV-3 ovarian; IGROV1 ovarian; HS 578T breast; NCI/ADR-RES ovarian; T-47D breast; BT-549 breast; MDA-MB-435 melanoma; SW-620 colon; MCF7 breast; HCT-116 colon; HCC-2998 colon; KM12 colon.
Assay in all cases: NCI-60 one-dose screen, 48 h (100 = growth as untreated, 0 = no growth, -100 = all killed)
Settings in all cases: 10 µM unless noted

About 83,000 compounds went through this panel and 20% of them were active in at least one assay; those are over-represented in the sample as a whole.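 The endpoint reported here, percent growth, reads 100 for growth as untreated, 0 for no net growth and -100 for all cells dead.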 Unmarked numbers belong to inactive results. Activity calls are given as the source filed them. How the source made its calls: active means growth percent below 10; inactive means the rest.

Consider `Clc1ccc2c(N/N=C/c3c[nH]c4ccccc34)ccnc2c1`, for which the growth with SR leukemia is 2.13% (active); with RPMI-8226 leukemia it was -25% (active); in the test with OVCAR-8 ovarian, -68% (active); in the test with OVCAR-5 ovarian it was -83.9% (active); in the test with OVCAR-4 ovarian, -61.2% (active); in the test on SK-OV-3 ovarian, -85.6% (active). The growth is -87.2% (active) in the test with IGROV1 ovarian; -47% (active) in the test with HS 578T breast; -71.8% (active) in the test on NCI/ADR-RES ovarian; -54.5% (active) with T-47D breast; -89.1% (active) in the test with BT-549 breast; -92.9% (active) in the test with MDA-MB-435 melanoma. For the same compound, the growth is -74.8% (active) with SW-620 colon; -72% (active) with MCF7 breast; -91.9% (active) in the test with HCT-116 colon; -92.3% (active) in the test on HCC-2998 colon; -77.2% (active) in the test on KM12 colon.

Consider `CCC1=Cc2c(OC)cccc2OC12C=Cc1c(OC)cccc1O2` (stereo not drawn), for which the growth in the test with SR leukemia is 15.2%; in the test on RPMI-8226 leukemia it was 25.2%; with OVCAR-8 ovarian, 24.3%; with OVCAR-5 ovarian, 36.5%; in the test with OVCAR-4 ovarian, 76.7%; in the test on SK-OV-3 ovarian, 56.5%. In addition, the growth in the test with IGROV1 ovarian was 29.8%; in the test on HS 578T breast, 28.4%; with NCI/ADR-RES ovarian it was -24.2% (active); with T-47D breast, 46.8%; in the test with BT-549 breast, 46.6%; with MDA-MB-435 melanoma, -18.8% (active). Moreover, the growth was 30% in the test with SW-620 colon; 10.8% with MCF7 breast; 8.84% (active) with HCT-116 colon; 2.34% (active) in the test on HCC-2998 colon; 12.4% in the test on KM12 colon.

Take `O=C1[C@@H]2Cc3c([nH]c4ccccc34)[C@@H](c3ccc(Cl)cc3)N2C(=O)CN1C1CCN(Cc2c(F)cccc2F)CC1`: the growth in the test with SR leukemia is -4.42% (active); with RPMI-8226 leukemia, 12.5%; in the test with OVCAR-8 ovarian it was 43.7%; in the test with OVCAR-5 ovarian, 59.4%; in the test with OVCAR-4 ovarian, 44.8%; with SK-OV-3 ovarian, 68.5%. For the same compound, the growth in the test on IGROV1 ovarian was 25.6%; in the test on HS 578T breast, 53.8%; in the test on NCI/ADR-RES ovarian, 42.5%; in the test on T-47D breast it was 56.8%; with BT-549 breast, 46.3%; in the test on MDA-MB-435 melanoma, 46.9%. Moreover, the growth with SW-620 colon was 48.6%; in the test on MCF7 breast it was 15.3%; in the test on HCT-116 colon it was 17.8%; in the test with HCC-2998 colon, 6.16% (active); in the test on KM12 colon it was 35.1%.

In the case of `CC/C(=C(/c1ccc(Cl)cc1)c1ccc(OCCN)cc1)c1ccccc1`, the growth was 0.24% (active) with SR leukemia; 89.8% in the test on RPMI-8226 leukemia; 100% in the test on OVCAR-8 ovarian; 119% in the test on OVCAR-5 ovarian; 99.3% with OVCAR-4 ovarian; 119% in the test with SK-OV-3 ovarian. Also, the growth in the test on IGROV1 ovarian is 96.8%; in the test on HS 578T breast it was 90.3%; in the test with NCI/ADR-RES ovarian it was 99.9%; in the test with T-47D breast, 93.1%; in the test with BT-549 breast, 129%; in the test with MDA-MB-435 melanoma it was 96.7%. Further, the growth was 16.5% in the test on SW-620 colon; 54.9% in the test with MCF7 breast; 56% in the test with HCT-116 colon; 83.7% in the test on HCC-2998 colon; 84.7% in the test with KM12 colon.

For `CCc1nnc(NC(=O)c2cc(-c3ccc(Cl)cc3Cl)oc2C)s1`, the growth in the test with SR leukemia is 96.5%; with RPMI-8226 leukemia, 87.7%; in the test with OVCAR-8 ovarian, 90.3%; in the test with OVCAR-5 ovarian, 92.7%; in the test with OVCAR-4 ovarian, 48.4%; in the test on SK-OV-3 ovarian, 106%. Moreover, the growth in the test with IGROV1 ovarian was 87.8%; with HS 578T breast, 86%; in the test with NCI/ADR-RES ovarian, 88.7%; with T-47D breast, 61.7%; with BT-549 breast, 90.4%; in the test on MDA-MB-435 melanoma, 90.6%. The growth in the test on SW-620 colon is 93.3%; with MCF7 breast, 84.9%; in the test with HCT-116 colon, 42.2%; in the test with HCC-2998 colon, 111%; in the test on KM12 colon, 72.7%.

As to `O=c1c2ccccc2cc2n1CCN=C2c1ccccc1`, the growth was 93.6% with SR leukemia; 99.2% in the test with RPMI-8226 leukemia; 101% in the test on OVCAR-8 ovarian; 108% in the test on OVCAR-5 ovarian; 97.7% in the test on OVCAR-4 ovarian; 103% in the test on SK-OV-3 ovarian. Moreover, the growth in the test with IGROV1 ovarian is 116%; in the test on HS 578T breast, 92.6%; with NCI/ADR-RES ovarian, 99.7%; in the test with T-47D breast, 91.7%; with BT-549 breast, 116%; with MDA-MB-435 melanoma, 104%. Besides, the growth is 96% with SW-620 colon; 94.7% in the test with MCF7 breast; 106% in the test with HCT-116 colon; 109% in the test on HCC-2998 colon; 104% in the test with KM12 colon.

With `N#Cc1c(-c2cccs2)c(C#N)c(=O)n(Cc2nc3ccccc3[nH]2)c1N`, the growth in the test with SR leukemia was 92.5%; in the test on RPMI-8226 leukemia, 95.9%; in the test on OVCAR-8 ovarian, 95.1%; with OVCAR-5 ovarian, 116%; with OVCAR-4 ovarian it was 99.6%; in the test on SK-OV-3 ovarian it was 95.4%. Moreover, the growth with IGROV1 ovarian was 61.7%; in the test on HS 578T breast, 102%; in the test with NCI/ADR-RES ovarian, 99.5%; in the test on T-47D breast it was 74.8%; in the test on BT-549 breast, 102%; with MDA-MB-435 melanoma it was 110%. For the same compound, the growth is 95.6% in the test on SW-620 colon; 66.1% with MCF7 breast; 100% in the test with HCT-116 colon; 116% in the test on HCC-2998 colon; 102% with KM12 colon.

Consider `O=C1C(SCc2ccccc2)=C(Cl)CN1c1ccc(Cl)cc1`, for which the growth is 1.35% (active) with SR leukemia; 88.8% with RPMI-8226 leukemia; 95.2% in the test with OVCAR-8 ovarian; 109% with OVCAR-5 ovarian; 103% in the test with OVCAR-4 ovarian; 117% in the test on SK-OV-3 ovarian. In addition, the growth with IGROV1 ovarian was 104%; in the test with HS 578T breast, 100%; with NCI/ADR-RES ovarian it was 105%; in the test on T-47D breast it was 50.4%; with BT-549 breast it was 109%; in the test with MDA-MB-435 melanoma, 100%. Also, the growth in the test on SW-620 colon is 101%; with MCF7 breast, 25.7%; in the test with HCT-116 colon, 89.7%; with HCC-2998 colon, 95.9%; in the test with KM12 colon it was 99.1%.

Consider `Cc1ccc(C(=O)CSc2nnc(-c3ccc(-c4ccc(Cl)cc4)nc3C)o2)cc1`, for which the growth in the test with SR leukemia was 96.5%; in the test on RPMI-8226 leukemia, 96.7%; with OVCAR-8 ovarian, 107%; in the test with OVCAR-5 ovarian, 102%; in the test with OVCAR-4 ovarian, 101%; in the test on SK-OV-3 ovarian, 98.1%. Further, the growth in the test on IGROV1 ovarian is 91.6%; in the test on HS 578T breast it was 102%; in the test on NCI/ADR-RES ovarian, 100%; in the test with T-47D breast, 92.1%; in the test on BT-549 breast, 107%; in the test on MDA-MB-435 melanoma, 103%. The growth was 103% in the test with SW-620 colon; 81% in the test on MCF7 breast; 98.1% in the test on HCT-116 colon; 103% in the test with HCC-2998 colon; 97.2% in the test with KM12 colon.
